# From PubChem BioAssay
# JMJD2E inh – JMJD2E (human) inhibition | AID 2147 | B2RXH2 | Potency, µM (series often up to 57.1 µM), inactives show at the top dose activity change, negative = inhibition, actives largely listed as inhibitors | JMJD2E catalytic domain, FDH-coupled NADH fluorescence (FDH is formaldehyde dehydrogenase) | actives 1.6% (n = 230,000); active means well fitted inhibition curve with a large enough effect, not every such curve was filed as active; inconclusive means small, poorly fitted or top-dose-only effect, or another doubt; inactive means no such curve, though single readings can be large or run the other way;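 further: potency means the concentration at half of the fitted maximal effect; 0% = wells with enzyme and -100% = buffer wells without enzyme; nearly all actives have a fitted effect of over 50% in size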
# Target sequence (B2RXH2 1-337 limits assumed): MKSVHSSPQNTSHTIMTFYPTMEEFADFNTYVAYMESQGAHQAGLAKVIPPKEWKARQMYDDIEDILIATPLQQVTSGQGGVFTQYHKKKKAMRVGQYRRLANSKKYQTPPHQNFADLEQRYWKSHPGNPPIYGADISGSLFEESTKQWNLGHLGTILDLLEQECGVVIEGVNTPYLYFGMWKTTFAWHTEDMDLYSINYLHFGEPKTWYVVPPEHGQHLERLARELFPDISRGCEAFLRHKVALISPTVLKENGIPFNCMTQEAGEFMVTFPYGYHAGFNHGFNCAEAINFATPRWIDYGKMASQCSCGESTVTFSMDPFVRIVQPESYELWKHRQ
# FBPA coupling cs – inhibits coupling enzyme system, counter-screen for aldolase hits | coupling enzyme system counterscreen, AmpLite Red fluorescence | activity change, negative = inhibition, % at 58.2 µM, hits read low | actives 0.67% (n = 290,000) | AID 2472; in the data active means activity change below about -30%
#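 Counterscreen lacking aldolase: glyceraldehyde-3-phosphate coupling-enzyme reagent preincubated 10 min at RT with compound (at 57.5 uM final), then substrate/coupling system with AmpLite Red added; fluorescence read at 525/598 nm after 20 min RT.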
# Sfp PPTase inh – inhibitors of Bacillus subtilis Sfp phosphopantetheinyl transferase. Q9F4F7. Biochemical Sfp PPTase activity, qHTS. Potency, µM, inactives show largest response in the series, negative = inhibition, hits mostly inhibitors. actives 3.5% (n = 310,000). AID 1490;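 further: the enzyme is Sfp with the accession as filed and its product quenches rhodamine fluorescence; potency means the concentration at half of the fitted maximal effect; 0% = enzyme reaction without inhibitor and -100% = no enzyme wells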
#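 Fluorescence-quenching assay with 15 nM Sfp, 5 uM rhodamine-CoA and 12.5 uM BHQ-2-labelled ybbR peptide in pH 7.6 Hepes/MgCl2 buffer. Enzyme was pre-incubated with compound for 15 min at room temperature. Rate was taken from the 30-min fluorescence change (525/598 nm).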
# Tau fluor cs – counter-screen for tau fibril formation inhibitors; tau K18 P301L Alexa594 fluorescence, heparin fibrillization; Potency, µM (doses to about 57.7 µM), inactives show top-dose activity change, negative = decrease; actives 0.93% (n = 280,000); AID 1463; further: potency means the concentration at half of the fitted maximal effect; nearly all actives have a fitted effect of over 55% in size
#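 Human K18 P301L tau (15 uM unlabeled plus 0.24 uM Alexa 594-labeled, final) in 100 mM sodium acetate pH 7 was mixed with compound and 20 uM heparin and incubated 6 hr at 37 C.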
# Tau fibril ThT – inhibitors of human tau fibril formation, thioflavin T binding | P10636 | recombinant tau K18 P301L (four-repeat tau fragment), heparin-induced fibrillization, ThT fluorescence | Potency, µM (top dose mostly 57.4 µM), without a hit: top-dose activity, negative = inhibition, most hits filed as inhibitors | actives 2.1% (n = 270,000) | AID 1460; further: potency means the concentration at half of the fitted maximal effect; nearly all actives have a fitted effect of over 55% in size
# Target sequence (P10636 561-689 P618L limits assumed): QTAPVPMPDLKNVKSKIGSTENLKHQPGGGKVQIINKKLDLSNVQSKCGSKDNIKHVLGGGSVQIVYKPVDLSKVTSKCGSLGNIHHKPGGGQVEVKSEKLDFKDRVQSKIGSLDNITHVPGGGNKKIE
#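 Heparin-induced (20 uM) aggregation of recombinant human K18 P301L tau, 15 uM unlabeled with 0.24 uM labeled, pH 7 acetate buffer, 6 hr at 37 C with compound. Fibrils quantified by 30 uM ThT fluorescence after 1 hr ambient incubation.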
# Tau FP inhib – inhibitors of human tau fibril formation | K18 P301L tau heparin fibrillization, Alexa594 FP, 6 h | Potency, µM (titrated, usually from 57.7 µM), inactives show top-dose activity, negative = inhibition, hits mostly inhibitors | P10636 | actives 0.39% (n = 280,000); further: potency means the concentration at half of the fitted maximal effect; nearly all actives have a fitted effect of over 55% in size
#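 K18 P301L tau (15 uM unlabeled/0.24 uM Alexa 594-labeled, final) + compound + heparin 20 uM final; 100 mM NaOAc pH 7; 6 hr 37 C; ThT 30 uM final added, 1 hr RT; FP ex 555/em 632 nm.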
# Starred values were filed as active, the others as inactive; ? = inconclusive; · = no result given; [ ] = another dose, or the depositor's remark. Most compounds without a hit are left out; they make up all but 5.3% or so of the library. Unless noted, the call rests on the fitted dose curve; in most records, active means well fitted curve in the direction sought with a large enough effect; inconclusive means small, poorly fitted or top-dose-only effect, or another doubt; inactive means no such curve, though single readings can be large; an effect the other way counts as inactive or inconclusive. Unless noted, on the % scale 0 is the no-effect control and ±100 the full control effect.
SMILES,JMJD2E inh,FBPA coupling cs,Sfp PPTase inh,Tau fluor cs,Tau fibril ThT,Tau FP inhib
C=CCn1c(N)c(C(=O)NCc2ccco2)sc1=S,7%,-1,-14%,-8%,-11%,-2%
O=C(Nc1cc(Oc2ccc(Cl)cc2)cc([N+](=O)[O-])c1)c1ccco1,?,0,-19%,7.1µM*[quencher],-7%,-24%
O=C1C(Nc2ccccc2)=C/C(=N/S(=O)(=O)c2cccs2)c2ccccc21,?,-38*,?,8.9µM*[quencher],3.5µM*,?
Cc1ccc(NC(=O)c2cc(N3C(=O)C=CC3=O)ccc2N2CCOCC2)cc1Cl,-1%,-3,4µM*,1%,1%,?
O=C(NCCOc1ccccc1)O[C@@H]1C(=O)c2cc(Br)ccc2O[C@H]1c1ccc2c(c1)OCO2,4%,-1,26%,?,-7%,?
NC(=O)C1CCN(C(=O)c2ccc3c(c2)S(=O)(=O)c2ccccc2C3=O)CC1,·,0,14%,·,·,·
CCCCN(CCCNC(=O)c1cc(Nc2ccc(OC)c(OC)c2)nc2ccccc12)Cc1ccccc1,·,·,·,13µM*[quencher],?,15%
O=[N+]([O-])c1ccc(Cl)c(-c2ccc(/C=N/c3c(-c4ccco4)nc4ccccn34)o2)c1,?,-2,-19%,-9%,?,2%
O=C(O)C1Cc2c([nH]c3ccccc23)C(c2coc3ccccc3c2=O)N1 (centres undefined),?,1,1%,-9%,-15%,3%
Cn1cc(CN2CCc3c([nH]c4ccccc34)C2C2CCCCC2)cn1 (centres undefined),20µM*,-3,?,-18%,?,-4%[2.34 µM]
Cc1oc(-c2ccc(C(=O)NCc3cccc(F)c3)cc2)nc1COc1ccccc1,·,·,·,-6%,7%,-11%
CC1C/C(=C/c2ccco2)C(=O)/C(=C/c2ccco2)C1 (centres undefined),25%,-5,?,-29%,25µM*,?
O=C(CCN1C(=O)/C(=C/c2ccc(F)cc2)SC1=S)NC1CCS(=O)(=O)C1 (centres undefined),·,·,-12%,·,·,·
CC1CCC(NC(=O)c2ccc(/C=C3\Oc4ccccc4N(C)C3=O)cc2)CC1 (centres undefined),?,15,-2%,3%,5%,-4%
O=C(/C=C/c1ccco1)NCCc1ccccc1,-14%,1,-21%,-9%,-17%,0%
c1ccc(CCNc2ccnc3cc4ccccc4cc23)cc1,?,-44*,?,-19%,?,?
CS(=O)(=O)c1ccc(S(=O)CC(=O)Oc2ccc(Cl)cc2)c([N+](=O)[O-])c1 (centres undefined),3.2µM*,-27,?,-25%,3.5µM*,?
C=C(C(C)=O)C(O)c1cccc(Br)c1 (centres undefined),4%,2,8%,-5%,-12%,0%
Cc1ccc2cc(C#N)c(N3CCCN(C(=O)C4CCCO4)CC3)nc2c1 (centres undefined),?,-3,-6%,-9%,-23%,4%
Cc1ccc(NC(=O)c2sc3nc(-c4cccs4)ccc3c2N)cc1F,·,·,·,?,?,-9%
COc1ccc(CCN2C(=O)c3[nH]nc(-c4ccccc4O)c3C2c2ccccc2)cc1 (centres undefined),·,·,·,?,-10%,-15%
Cc1cccc(NC(=O)/C(C#N)=C\c2ccc(C(=O)O)cc2)c1,0%,5,35µM*,-3%,-3%,3%
CC(=O)C1=C(O)C(=O)N(Cc2ccco2)C1c1ccccc1 (centres undefined),-10%,-7,56µM*,0%,-4%,-3%
CON(C)C(=O)c1nnc2c3ccccc3n(S(=O)(=O)c3ccc(C)cc3)c2n1,·,0,17%,-9%[11.6 µM],-5%[11.5 µM],-4%[11.6 µM]
CCn1c2ccccc2c2cc(NC(=O)COC(=O)c3cc(S(N)(=O)=O)c(Cl)cc3Cl)ccc21,-6%,2,-10%,8.9µM*[quencher],?,6%
SMILES,JMJD2E inh,FBPA coupling cs,Sfp PPTase inh,Tau fluor cs,Tau fibril ThT,Tau FP inhib
O=C(CSc1ccccc1C(=O)O)NCc1ccco1,4%,1,17%,1%,0%,-4%
COc1ccc(-c2csc(/C(C#N)=C\c3ccc(OC)c([N+](=O)[O-])c3)n2)cc1,2%,0,2%,-27%,?,0%
O=S(=O)(Nc1ccc(Br)cc1)c1ccc2nc(-c3ccccc3)[nH]c2c1,·,·,·,?,16%,16µM*
CCOc1cc(/C=C2\C(=O)N(CCc3ccc(OC)c(OC)c3)C(C)=C2C(=O)OC)ccc1O,-15%,-16,50µM*,?,28µM*,?
Cc1ccc(OCC(O)C(C)NC(C)C)c2c1CCC2 (centres undefined),-2%,·,14%,-4%,-3%,0%
CNS(=O)(=O)c1cn(CC(=O)Nc2ccc(OC)cc2OC)cc1S(=O)(=O)NC,·,·,·,-4%,4%,0%
O=[N+]([O-])c1ccc(N=Nc2c(Cl)cc(O)cc2Cl)cc1,13%,0,5%,8.9µM*[quencher],·,32µM*
COc1c(CO)cc(CO)cc(CO)c1=O,-12%,0,-9%,-20%,?,-16%
CC(=O)c1ccc(NC(=O)c2cc(-c3ccc(C)s3)nc3ccccc23)cc1,·,·,·,-18%,10%,-6%
CCc1cc(C(=O)O)c(NC(=O)/C=C/c2ccc(OC)c(OC)c2)s1,-23%,6,10%,-15%,?,0%
CN1C=C/C(=C\c2cc[n+](C)c3ccccc23)c2ccccc21,4µM*,-62*,10%,?,14µM*,?
O=C(O)CC/C(=N\Nc1ccccc1[N+](=O)[O-])c1cccs1,·,9,12%,·,·,·
CCCCCCCCS(=O)c1sc2nc(C)cc(C)c2c1N (centres undefined),?,4,45µM*,-13%,?,4%
